MRP-1 activ: activates MRP-1. H69AR cells + doxorubicin, viability rescue, CellTiter-Glo. viability increase, % at 10 µM. actives 0.61% (n = 140,000);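 active = viability gain under doxorubicin at or above a set limit, the compound median plus 3 SD, cut at about 4.7% in these data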;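 note: MRP-1 overexpressing cells given doxorubicin 25 µM after compound pretreatment; 18-22 h compound pretreatment then 72 h with doxorubicin before readout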
MRP reversal: compounds reversing MRP-mediated drug resistance. H69AR cells + 2 uM doxorubicin, CellTiter-Glo, 72 h. actives 0.04% (n = 85,000). AID 602. differential viability (reversal), % at 10 µM;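 active = viability drop by adding the cancer drug above about 55%, with treated viability meeting a 40% cutoff, limit read from the data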;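 note: larger differential means the compound sensitizes cells more to doxorubicin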
CYP2C9 activ: increases human cytochrome P450 2C9 activity; P11712; activation factor at 5 µM; recombinant CYP2C9, luciferin-H conversion, luminescence; hits give high values; factor 1 = untreated enzyme, 0 = blocked; actives 1.4% (n = 96,000);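 active = activation factor of 2 or more for CYP2C9 at a 5 µM dose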
Target sequence (P11712 whole entry, looked up): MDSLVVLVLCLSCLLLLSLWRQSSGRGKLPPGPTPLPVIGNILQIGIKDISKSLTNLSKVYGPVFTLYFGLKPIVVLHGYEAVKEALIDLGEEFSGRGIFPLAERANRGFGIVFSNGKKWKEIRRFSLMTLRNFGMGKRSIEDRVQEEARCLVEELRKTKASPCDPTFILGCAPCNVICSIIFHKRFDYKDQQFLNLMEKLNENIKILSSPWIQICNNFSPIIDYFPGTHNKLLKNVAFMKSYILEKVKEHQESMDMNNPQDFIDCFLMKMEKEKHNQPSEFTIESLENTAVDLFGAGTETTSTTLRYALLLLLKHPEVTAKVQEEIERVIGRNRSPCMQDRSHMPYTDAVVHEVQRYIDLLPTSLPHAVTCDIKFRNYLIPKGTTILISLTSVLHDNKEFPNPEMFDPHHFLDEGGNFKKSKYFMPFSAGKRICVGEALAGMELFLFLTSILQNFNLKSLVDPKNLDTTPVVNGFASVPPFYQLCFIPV
CYP2C9 inh: blocks human cytochrome P450 2C9 | AID 777 | CYP2C9 Supersomes, luciferin-H conversion, luminescence | P11712 | inhibition, % at 5 µM | actives 20% (n = 96,000);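 active = blocking of liver enzyme CYP2C9 beyond about 50% at 5 µM, limit read from the data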
CYP2C19 inhib: blocks human cytochrome P450 2C19; P33261; actives 21% (n = 96,000); CYP2C19 Supersomes, luciferin-H EGE luminescence, 30 min; inhibition, % at 5 µM;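 active = CYP2C19 inhibition above a set limit at 5 µM in the primary screen, cut at about 50% in these data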
CYP2C19 activ: cytochrome P450 2C19 (human) activation | P33261 | recombinant CYP2C19, luciferin-H EGE luminescence; hits give high values; 0 = fully inhibited enzyme, 1 = untreated enzyme | activation factor at 5 µM | 96,000 tested, under 10 active | AID 1025;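 active = activation factor of at least 2 at 5 µM in the primary screen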
A number is an active result; – = inactive; · = not tested or not shown. Shown are actives, neighbours in structure and some others; about 21% of the full set was active somewhere.

SMILES | MRP-1 activ | MRP reversal | CYP2C9 activ | CYP2C9 inh | CYP2C19 inhib | CYP2C19 activ
Cc1cc(NC(=O)C2CC(=O)OC2c2ccccc2)no1 (stereo unspecified) | – | – | – | – | 52 | –
COc1ccc(N=c2oc3cc(O)ccc3cc2C(=O)NCC2CCCO2)c(OC)c1 (stereo unspecified) | – | – | – | – | – | –
COc1ccc(S(=O)(=O)Cc2ccc(C(=O)NCc3cccnc3)o2)cc1 | – | – | – | 57.9 | 90.0 | –
O=C(NNc1ncc(C(F)(F)F)cc1Cl)c1c(Cl)cccc1Cl | – | · | 2.4 | – | – | –
O=C(C[n+]1ccc(-c2nnc3n2CCC3)cc1)c1ccc(Cl)cc1 | – | · | · | · | · | ·
Cc1cc2ncn(C3CC(=O)N(Cc4ccccc4)C3=O)c2cc1C (stereo unspecified) | – | – | – | – | – | –
COc1ccc(S(=O)(=O)N(C)CC(=O)Nc2cccc(C(C)=O)c2)cc1Cl | – | – | – | – | 93 | –
CCOC(=O)N1CCC(N2CCN(S(=O)(=O)c3ccc(C)cc3)CC2)CC1 | – | – | – | – | – | –
COc1ccc(-c2cc(C(F)(F)F)n3nc(C(=O)NCc4ccco4)cc3n2)cc1OC | – | – | – | 69 | 76 | –
COc1ccc(NC(=O)CN2CCN(CC(=O)Nc3cc(OC)cc(OC)c3)CC2)cc1 | – | – | – | 61 | 56 | –
Cc1ccc2c(c1)c(C)c(C)n2CC(O)CN1CCOCC1 (stereo unspecified) | – | – | · | · | · | ·
Cc1nc2nc(-c3ccc(Cl)cc3)[nH]n2c(=O)c1Cc1ccccc1 | – | – | – | – | – | –
CC1(C)CC2CC(C)(CN2C(=O)COC(=O)c2ccc(Cl)c(N)c2)C1 (stereo unspecified) | – | – | – | – | – | –
Cc1nn(C)cc1CNC(=O)c1ccc(F)cc1 | – | · | · | · | · | ·
C=CCN=C(NC#N)SCc1ccccc1Cl | – | · | – | – | 89.4 | –
c1ccc(C2Nc3ccccc3-c3nc4ccccc4n32)nc1 (stereo unspecified) | – | – | · | · | · | ·
COc1ccc(N(CC(=O)NCc2cccnc2)S(=O)(=O)c2c(C)nn(C)c2C)cc1 | – | – | – | – | 64.0 | –
NC(=O)c1oc2ccc(Cl)cc2c1NC(=O)CN1CCOCC1 | – | – | – | – | 52 | –
COc1ccc(N(CC(=O)NCc2ccccc2)S(=O)(=O)c2c(C)noc2C)cc1 | – | – | – | – | 91.4 | –
Clc1nc(NCc2cccnc2)nc(N2CCOCC2)n1 | – | – | · | · | · | ·
Cc1snc(S(=O)(=O)Cc2ccccc2Cl)c1C#N | – | · | – | – | – | –
COc1cc(CC(=O)NCCc2ccc(S(N)(=O)=O)cc2)cc(OC)c1OC | – | · | – | – | – | –
CCOC(=O)C1CCN(CC(O)COc2ccc(C(C)(C)C)cc2)CC1 (stereo unspecified) | – | – | – | – | 56.0 | –
O=C(CC1Sc2ncnn2C1=O)Nc1ccccc1 (stereo unspecified) | – | – | – | – | – | –
CCOc1ccccc1NC(=O)CSc1nnc(-c2ccco2)n1Cc1ccco1 | – | – | – | 58 | 86 | –
SMILES | MRP-1 activ | MRP reversal | CYP2C9 activ | CYP2C9 inh | CYP2C19 inhib | CYP2C19 activ
O=S(=O)(NCc1cc(-c2ccccc2Cl)no1)c1ccccc1 | – | · | 2.4 | – | 92 | –
CCC(=O)Oc1ccc(C(=O)Nc2c[nH]c(=O)[nH]c2=O)cc1 | – | · | · | · | · | ·
COc1ccccc1Nc1nc(-c2sc(NC(=O)c3ccc([N+](=O)[O-])cc3)nc2C)cs1 | – | · | – | 78 | – | –
CCCCNC(=O)C1CC(=O)N(c2ccc(OC)cc2)C1c1ccc(OC)cc1 (stereo unspecified) | – | – | – | – | – | –
O=C(/C(=C/c1ccccc1)c1ccccc1)N1CCCCC1 | – | · | – | 74.5 | – | –
COC(=O)c1ccc(S(=O)(=O)c2ccccc2)c(N)c1 | – | – | – | 70 | 94 | –
COCCCn1c(SCc2cccc(C(F)(F)F)c2)nc2cc(OC)c(OC)cc2c1=N | – | · | – | 82 | – | –
O=C(c1ccccc1)c1cnc(Nc2ccccc2Cl)s1 | – | · | – | – | 53.5 | –
CCN(CCCCCN(C)C)Cc1cc2ccccc2o1 | – | · | · | · | · | ·
CC(C)OC(=O)/C(=C/c1ccc(Br)cc1)NC(=O)c1ccco1 | – | · | · | · | · | ·
Cc1ccc(Cl)cc1NC(=O)Cn1cc2c(n1)CCCC2 | – | – | – | – | – | –
CCC(C)NC(=O)CSc1nc2c(sc3ccccc32)c(=O)n1CCCN1CCOCC1 (stereo unspecified) | – | – | – | – | – | –
CC(=O)Nc1ccc(S(=O)(=O)NCc2ccc(C)cc2)cc1 | – | – | – | – | 60 | –
CCOC(=O)CSc1nnc(-c2cccc(Cl)c2)n1CC | – | – | – | – | 52 | –
CCCCC(CCC(=O)Nc1ccccc1C(=O)OCC)C(=O)O (stereo unspecified) | – | – | – | 59 | – | –
Cc1cccc(OCC(=O)Nc2cccc3nsnc23)c1 | – | – | – | – | – | –
CCOc1ccc(NC(=O)CN(c2ccc(OC)cc2)S(C)(=O)=O)cc1 | – | – | – | – | – | –
Cc1ccccc1OCc1nc(-c2ccc(NC(=O)c3ccco3)cc2)no1 | – | – | · | · | · | ·
COc1ccc(NC(=O)[C@@H]2[C@@H]3C(=O)N(C4CCCCC4)C(=O)[C@@H]3C3c4ccccc4C=CN32)cc1 (stereo partly specified) | – | – | – | 57 | – | –
CCOC(=O)C1CCN(C(=O)CSc2nnc(-c3ccco3)n2-c2ccccc2)CC1 | – | – | – | 54 | 53 | –
CCOc1ccccc1N1CCN(c2nc3ccccc3nc2C(C#N)C(=O)OC)CC1 (stereo unspecified) | – | · | – | – | – | –
Cc1c(C(=O)OCC2CCCO2)[nH]c2c1C(=O)CC(c1ccc(N(C)C)cc1)C2 (stereo unspecified) | – | – | – | 92 | – | –
CCOC(=O)c1cc2c(=O)n(C)c3ccccc3c2s1 | · | – | · | · | · | ·
CCCNC(=O)c1ccc(SC)cc1OC | – | – | – | – | – | –
c1coc(C2Nc3ccccc3-c3nc4ccccc4n32)c1 (stereo unspecified) | – | – | – | 91.2 | 79.8 | –
SMILES | MRP-1 activ | MRP reversal | CYP2C9 activ | CYP2C9 inh | CYP2C19 inhib | CYP2C19 activ
CCCCN(CC)S(=O)(=O)c1ccc(C(=O)Nc2nnc(COC)o2)cc1 | – | – | – | 64.2 | – | –
O=C(Nc1ccccc1)c1ccc(S(=O)(=O)N2CCCC2)cc1 | – | – | – | – | – | –
COc1ccc(CNC(=O)CN(Cc2ccccc2)C(=O)c2csnn2)cc1 | – | – | – | – | – | –
O=c1[nH]nnc2sc3c(c12)CCCC3 | – | – | · | · | · | ·
CCOc1ccccc1N(CC(=O)Nc1ccc2c(c1)OCCO2)S(C)(=O)=O | – | · | – | 77 | – | –
O=C(COc1ccc(Cl)cc1)N(Cc1ccccc1)c1ccccn1 | – | · | – | 54.6 | 97.7 | –
CCOc1ccc(N2C(=O)CC(N(CCc3ccc(OC)cc3)C(=O)c3cccc(F)c3)C2=O)cc1 (stereo unspecified) | – | · | · | · | · | ·
Brc1ccc(C=Nc2ccc3c(c2)OCCOCCOCCO3)s1 | – | · | · | · | · | ·
